Assay outcomes: PubChem, several laboratories
PLK1 kinase inh – inhibitors of human PLK1 kinase | P53350 | recombinant PLK1 kinase, TR-FRET peptide phosphorylation | inhibition, % at 10 µM | hit rate 0.53% among 97,000 | AID 619;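 active = inhibition of 50% or more in the single-concentration screen; inactive = inhibition below 50%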;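 note: 0% = DMSO max control and 100% = H-89 dihydrochloride min control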
Plk1 PBD FP – blocks phosphopeptide binding to human Plk1 polo box domain; P53350; Plk1 PBD phosphopeptide binding, fluorescence polarization; inhibition, %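 (tested at about 20 µM)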; hit rate 0.13% among 97,000; AID 693; in the data active = inhibition above about 34%, passing the limit was not always enough
FAK inh – blocks human focal adhesion kinase activity; inhibition, %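 (tested at 7 µM)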; biochemical FAK kinase activity assay; hit rate 0.84% among 97,000; in the data active = inhibition above about 19%;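 note: 0% = DMSO and 100% = reference compound high control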
Target sequence (Q05397 whole entry, looked up): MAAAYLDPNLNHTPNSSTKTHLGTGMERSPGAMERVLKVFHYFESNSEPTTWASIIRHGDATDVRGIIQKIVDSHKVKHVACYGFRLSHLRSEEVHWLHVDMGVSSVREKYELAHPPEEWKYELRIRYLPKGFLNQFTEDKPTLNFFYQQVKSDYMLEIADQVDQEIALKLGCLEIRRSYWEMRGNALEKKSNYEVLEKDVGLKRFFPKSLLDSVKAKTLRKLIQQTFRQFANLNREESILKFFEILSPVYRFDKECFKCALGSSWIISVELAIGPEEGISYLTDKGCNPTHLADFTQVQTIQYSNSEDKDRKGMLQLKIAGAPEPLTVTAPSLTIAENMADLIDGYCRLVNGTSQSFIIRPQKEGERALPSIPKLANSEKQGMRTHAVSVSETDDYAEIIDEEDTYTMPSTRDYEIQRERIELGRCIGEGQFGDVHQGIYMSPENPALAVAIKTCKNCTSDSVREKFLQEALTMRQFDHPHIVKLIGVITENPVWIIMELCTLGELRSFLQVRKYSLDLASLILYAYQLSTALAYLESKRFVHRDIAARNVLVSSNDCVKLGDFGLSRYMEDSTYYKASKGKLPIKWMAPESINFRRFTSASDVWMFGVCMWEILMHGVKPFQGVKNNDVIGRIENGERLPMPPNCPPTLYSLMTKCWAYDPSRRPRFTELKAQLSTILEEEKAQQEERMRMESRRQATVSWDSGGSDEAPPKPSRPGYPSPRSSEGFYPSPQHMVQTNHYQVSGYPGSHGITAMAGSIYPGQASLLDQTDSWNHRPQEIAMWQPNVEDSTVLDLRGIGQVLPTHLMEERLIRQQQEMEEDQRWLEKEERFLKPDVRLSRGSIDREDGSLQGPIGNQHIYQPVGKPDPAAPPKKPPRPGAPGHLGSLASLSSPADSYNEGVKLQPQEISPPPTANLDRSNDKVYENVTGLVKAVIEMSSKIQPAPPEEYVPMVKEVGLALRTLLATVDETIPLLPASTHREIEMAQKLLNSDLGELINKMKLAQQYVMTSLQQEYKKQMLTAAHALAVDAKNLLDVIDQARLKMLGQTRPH
EphB4 antag – antagonists of human EphB4-ephrin-B2 interaction | inhibition, % at 7 µM | hit rate 0.15% among 97,000 | EphB4 LBD / TNYL-RAW-Alexa532 peptide, fluorescence polarization | P54760;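 active = inhibition above the screen-wide mean inhibition plus 3 SD, cut at about 15% in these data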;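 note: 0% = DMSO wells and 100% = excess unlabeled TNYL-RAW peptide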
Smad3 inh – Smad3 (human) transcription factor binding inhibition; inhibition, % at 25 µM; hit rate 0.29% among 88,000; AID 630; TR-FRET Smad3/Dy647-FoxH1 peptide binding, europium anti-His; P84022;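 active = compounds that reduce the energy-transfer binding signal between the protein and its labelled peptide by more than half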;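 note: 0% = Smad3 plus labelled peptide maximal FRET and 100% = peptide-only background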
PLK1 confirm – PLK1 (human) kinase inhibition, confirmed. shares compounds with PLK1 kinase inh. recombinant PLK1 kinase, TR-FRET peptide phosphorylation. hit rate 20% among 210. inhibition, % at 10 µM;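 active = inhibition at or above 50% in each of two repeat confirmation tests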;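 note: 0% = DMSO max control and 100% = H-89 kinase-blocked min control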
TR-FRET interf – counter-screen for Plk1 inhibitors: compound assay interference; shares compounds with PLK1 kinase inh; Plk1 TR-FRET assay interference, compound added post-reaction; inhibition (interference), % at 10 µM; 210 tested, under 10 active; AID 756;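 active = both duplicate runs show 50% or greater inhibition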;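 note: 0% = DMSO max control and 100% = H-89 min control inhibited reaction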
The depositor's hits bear a star; . = no result shown. This is a sample that favours compounds with a hit; in the whole collection about 1.6% have one here.

SMILES	PLK1 kinase inh	Plk1 PBD FP	FAK inh	EphB4 antag	Smad3 inh	PLK1 confirm	TR-FRET interf
C1CSC2(N1)C1CC3CC(C1)CC2C3 (stereo not drawn)	-8	12	-2	-7	-8	.	.
COc1ccc(N2CC(C(=O)NC3CC(C)(C)NC(C)(C)C3)CC2=O)cc1 (stereo not drawn)	70*	10	0	-2	0	-8	-50
CC1=C(CC(=O)c2ccccc2)C(=O)c2ccccc2C1=O	-6	-28	10	-4	.	.	.
O=C(Nc1ccccc1)Nc1nccs1	93*	0	8	4	-7	6	-53
Cc1ccc(C(=O)O)cc1S(=O)(=O)N1CCOCC1	0	3	1	-1	-3	.	.
c1ccc([P+](CC[P+](c2ccccc2)(c2ccccc2)c2ccccc2)(c2ccccc2)c2ccccc2)cc1	.	.	.	.	6	.	.
Cc1ccccc1NC(=O)c1ccc(S(=O)(=O)N(C)C)cc1	72*	-2	-6	-3	1	-12	-59
O=C1[C@@H]2[C@H](C(=O)N1CN1CCOCC1)[C@H]1[C@@H]3C=C[C@@H]([C@@H]4C(=O)N(CN5CCOCC5)C(=O)[C@@H]34)[C@@H]21	.	.	.	.	0	.	.
O=S1(=O)OC(c2ccc(O)cc2)(c2ccc(O)cc2)c2ccccc21	.	.	.	.	97*	.	.
Cc1ccccc1C(=O)Nc1cccc(C#N)c1	-9	-3	-1	4	-15	.	.
Cc1nn(C(=O)Cn2ccc([N+](=O)[O-])n2)c(C)c1Br	-1	-19	-7	4	.	.	.
Cc1cc(S(=O)(=O)Nc2ccccc2C(=O)O)ccc1Cl	-14	-1	-3	-10	0	.	.
CCOC(=O)Nc1nc(-c2ccccc2)c(C)s1	.	.	.	.	27	.	.
Cc1ccc(OCCSc2ncnc3nc[nH]c23)cc1	56*	-10	3	0	-3	.	.
COC(=O)c1sc2nc(CSc3nc4ccc(C)cc4[nH]3)[nH]c(=O)c2c1C	71*	-9	1	1	7	42	-43
COC(=O)c1ccc(CSc2nnc(-c3c[nH]c4ccccc34)n2C)o1	71*	5	-4	-5	-9	-13	-55
O=C(CN(Cc1ccccc1)S(=O)(=O)c1ccc(Br)cc1)NCc1ccco1	85*	12	1	-4	0	-8	-58
O=C(CN1C(=O)COc2ccccc21)N1CCc2ccccc21	4	6	-4	4	-6	.	.
CCCn1c2ccccc2c2nc3ccccc3nc21	14	-5	4	-1	-9	.	.
Cc1ccc(C(=O)O)cc1S(=O)(=O)N1CCSCC1	82*	-1	-2	4	6	-7	-57
CN(CCNC(=O)c1cn(C)c2ccc(S(=O)(=O)N(C)C)cc2c1=O)CCc1ccccc1	75*	1	10	2	2	-5	-49
O=C(O)c1ccc2c(c1)[C@@H]1C=CC[C@@H]1[C@H](c1ccccn1)N2	72*	-7	6	5	32	59*	46
NC1(N)OC(CN2C(=O)c3ccccc3C2=O)CS1 (stereo not drawn)	116*	16	1	-9	-6	-10	-58
Cc1cc(C)cc(OCC(O)CN2C(=O)NC(C)(C)C2=O)c1 (stereo not drawn)	72*	13	1	-1	10	-10	-59
COCCn1c(SCC(=O)NCc2ccc3c(c2)OCO3)nnc1-c1c[nH]c2ccccc12	63*	-4	-6	-8	1	.	.
SMILES	PLK1 kinase inh	Plk1 PBD FP	FAK inh	EphB4 antag	Smad3 inh	PLK1 confirm	TR-FRET interf
CCc1ccccc1N1CC23C=CC(O2)C(C(=O)OCC(C)C)C3C1=O (stereo not drawn)	72*	6	0	-5	-5	-9	-52
CCC(C(=O)OCC(=O)Nc1c(C)n(C)n(-c2ccccc2)c1=O)c1ccccc1 (stereo not drawn)	-16	-16	1	0	2	.	.
C[C@@]12CC[C@H]3c4ccc(O)cc4CC[C@@H]3[C@H]1CC[C@H]2OP(=O)(O)O	.	.	.	.	16	.	.
COCCn1c(SCC(=O)Nc2nnc(C)s2)nnc1-c1c[nH]c2ccccc12	-8	-11	2	-4	-9	.	.
CCSc1nnc(NC(=O)CSc2nnc(-c3c[nH]c4ccccc34)n2C)s1	76*	24	-2	3	4	-3	-46
COc1cccc(C(=O)n2cnnc2N)c1OC	128*	-7	-3	4	4	1	-56
CN(C)c1ccc(/C=C2/C(=O)N(c3ccc([N+](=O)[O-])cc3)N=C2N2CCOCC2)cc1	-5	26	12	-7	.	.	.
Cc1cc(C(C#N)c2cccc(Cl)c2)n2ncnc2n1 (stereo not drawn)	71*	26	-6	1	-9	63*	-55
CC(=O)O[C@H]1CC[C@@]2(C)C(=CC[C@H]3[C@H]2CC[C@]2(C)[C@@H]4[C@@H](C)[C@]5(CC[C@H](C)CN5)O[C@@H]4C[C@@H]32)C1	.	.	.	.	8	.	.
CCOc1ccc(N2C(=O)c3ccccc3C2=O)cc1	0	3	-1	1	5	.	.
Nc1[nH]ncc1N=Nc1ccc(Cl)cc1	83*	-6	7	-2	.	75*	-59
O=C1c2ccccc2C(=O)c2c1ccc(C(=O)O)c2-c1ccc2ccccc2c1	.	.	.	.	10	.	.
COc1cccc(C2CC(c3ccc(Cl)cc3Cl)n3nc(N)nc3N2)c1 (stereo not drawn)	75*	-28	-5	0	-16	-6	-51
Cc1ncc([N+](=O)[O-])n1CCOC(=O)Nc1ccc(Cl)c(Cl)c1	84*	10	2	7	.	71*	-55
C=CCSc1nnc(-c2cc(Br)ccc2N)c(=O)[nH]1	71*	-24	-2	0	3	-11	-61
CC(C)(N)CO[C@@H]1C[C@@H]2CC[C@@]1(C)C2(C)C	.	.	.	.	3	.	.
CCCCOC(=O)C1[C@H]2C(=O)N(c3ccccc3CC)C[C@]23C=C[C@H]1O3 (stereo partly drawn)	-6	-24	-4	2	-17	.	.
O=C(COc1ccccc1)Nc1nnc(-c2ccc(Cl)s2)o1	72*	-1	4	-2	5	-7	-54
Cc1cccc(NC(=O)NCCN2C(=O)C3C4C=CC(C4)C3C2=O)c1 (stereo not drawn)	73*	2	-4	5	-1	-6	-53
CC1Cc2nc(SCC(=O)Nc3nccs3)n(C)c(=O)c2S1 (stereo not drawn)	73*	7	-1	-9	12	64*	-50
COC(=O)c1c(-c2ccc(Br)cc2)noc1N	77*	6	1	-6	-2	63*	-51
COc1ccc(C2N(S(=O)(=O)c3ccc(C)cc3)CCN2S(=O)(=O)c2ccc(C)cc2)cc1	-12	-3	-4	9	-9	.	.
O=C(CSc1nc2ncc(Br)cc2[nH]1)Nc1ccc2c(c1)OCO2	70*	12	7	1	2	23	-49
CC(=O)c1cccc(NC(=O)c2cnn3ccccc23)c1	80*	-18	2	-8	3	-2	-58
CC(C)n1c(SCc2ccccc2F)nc2c1c(=O)n(C)c(=O)n2C	78*	-19	-3	-8	13	-10	-61
O=C1CN2CCN(CC2)CC(=O)Nc2ccc(cc2)S(=O)(=O)c2ccc(cc2)NC(=O)CN2CCN(CC2)CC(=O)Nc2ccc(cc2)S(=O)(=O)c2ccc(cc2)N1	.	.	.	.	-3	.	.
C[N+](C)(C)CC(=O)N/N=C/c1c(O)ccc2ccccc12	.	.	.	.	12	.	.
COC(=O)[C@@H]1O[C@H](SCCN)[C@@H](O)[C@H](O)[C@H]1O	.	.	.	.	39	.	.
